This is an account of results in PubChem BioAssay (NCI).

Some test systems named below: SR leukemia; RPMI-8226 leukemia; OVCAR-8 ovarian; OVCAR-5 ovarian; OVCAR-4 ovarian; SK-OV-3 ovarian; IGROV1 ovarian; OVCAR-3 ovarian; HS 578T breast; NCI/ADR-RES ovarian; BT-549 breast; MDA-MB-435 melanoma; SW-620 colon; MCF7 breast; HCT-116 colon; KM12 colon; T-47D breast; HCC-2998 colon.
Test in all cases: NCI-60 one-dose screen, 48 h (100 = growth as untreated, 0 = no growth, -100 = all killed)
Details in all cases: 10 µM unless noted

This is part of a sample that, as a whole, favours compounds with a hit. Of some 83,000 tested, about 20% had one in any assay.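 Plates (96-well) were seeded with cells, treated with compound at one concentration, and incubated for 48 hours before percent growth was determined.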 A number with no mark means an inactive call. Calls of active or inactive are those of the source. Rule for the calls: active = growth percent below 10; inactive = the rest.

Regarding `CC1(C)[C@@H](O)CC[C@]2(C)[C@H]3CC[C@@H]4[C@H]5[C@H](C(=O)/C=C\c6ccncc6)CC[C@]5(O)CC[C@@]4(C)[C@]3(C)CC[C@@H]12`, the growth was 4.32% (active) in the experiment with SR leukemia; 12.1% in the experiment on RPMI-8226 leukemia; 40.3% in the experiment with OVCAR-8 ovarian; 47.5% in the experiment on OVCAR-5 ovarian; 38.5% in the experiment on OVCAR-4 ovarian; 113% in the experiment on SK-OV-3 ovarian. Also, the growth in the experiment on IGROV1 ovarian was 37.3%; in the experiment with OVCAR-3 ovarian it was 34.6%; with HS 578T breast it was 39.3%; in the experiment with NCI/ADR-RES ovarian it was 25.5%; in the experiment with BT-549 breast it was 68.2%; in the experiment on MDA-MB-435 melanoma, 14.9%. In addition, the growth is 26.5% with SW-620 colon, 24.6% in the experiment on MCF7 breast, 14.9% in the experiment on HCT-116 colon and 39.2% with KM12 colon.
Take `COc1ccc(Oc2ccc(/C=N/NC(=O)CSc3nc4ccccc4c(=O)n3-c3ccc(Cl)cc3)cc2)cc1`: the growth in the experiment on SR leukemia was 72.8%; with RPMI-8226 leukemia, 85.1%; in the experiment with OVCAR-8 ovarian it was 85.7%; in the experiment on OVCAR-5 ovarian, 81.2%; with OVCAR-4 ovarian, 72.5%; in the experiment on SK-OV-3 ovarian, 66.3%. Besides, the growth is 48.7% with IGROV1 ovarian; -56.8% (active) with OVCAR-3 ovarian; -4.46% (active) with HS 578T breast; 51.1% in the experiment with NCI/ADR-RES ovarian; 89.4% in the experiment with BT-549 breast; 87.7% in the experiment with MDA-MB-435 melanoma. The growth was 44.4% in the experiment with SW-620 colon, 49.3% with MCF7 breast, 13.3% in the experiment with HCT-116 colon and 77.2% with KM12 colon.
`CC/C(=C/c1c(O)cccc1OC)c1ccc2c(OC)cccc2[o+]1`: the growth is 90.4% in the experiment on SR leukemia; 109% in the experiment on RPMI-8226 leukemia; 101% in the experiment with OVCAR-8 ovarian; 106% with OVCAR-5 ovarian; 99.7% in the experiment on OVCAR-4 ovarian; 97.8% in the experiment with SK-OV-3 ovarian. Further, the growth was 102% with IGROV1 ovarian; 107% with HS 578T breast; 99.7% in the experiment on NCI/ADR-RES ovarian; 106% in the experiment on T-47D breast; 98.5% with BT-549 breast; 97.7% in the experiment on MDA-MB-435 melanoma. For the same compound, the growth in the experiment on SW-620 colon is 101%; in the experiment with MCF7 breast, 86.4%; with HCT-116 colon it was 104%; in the experiment with HCC-2998 colon it was 106%; in the experiment on KM12 colon it was 98.9%.
Regarding `CNC(=O)c1cc(Oc2ccc3nc(NC(=O)c4cccc(OC(F)(F)F)c4)sc3c2)ccn1`, the growth in the experiment on SR leukemia is 58.3%; with RPMI-8226 leukemia it was 71.7%; in the experiment on OVCAR-8 ovarian, 81.7%; with OVCAR-5 ovarian, 95.3%; in the experiment on OVCAR-4 ovarian, 56.5%; with SK-OV-3 ovarian it was 88.4%. Moreover, the growth in the experiment on IGROV1 ovarian was 90.3%; with HS 578T breast, 69.6%; in the experiment with NCI/ADR-RES ovarian, 67.3%; with T-47D breast it was 63.1%; in the experiment with BT-549 breast, 137%; in the experiment with MDA-MB-435 melanoma, 79%. The growth with SW-620 colon was 103%; with MCF7 breast, 77.6%; with HCT-116 colon, 75.5%; with HCC-2998 colon, 108%; in the experiment on KM12 colon it was 85.6%.
Consider `O=C1[C@H]2Cc3c([nH]c4ccccc34)[C@@H](c3ccc(Cl)cc3)N2C(=O)CN1C1CCN(Cc2ccccc2)CC1`, for which the growth in the experiment with SR leukemia is 10.4%; in the experiment on RPMI-8226 leukemia, 17%; in the experiment on OVCAR-8 ovarian, 72.7%; in the experiment with OVCAR-5 ovarian, 74.8%; in the experiment on OVCAR-4 ovarian, 49.1%; with SK-OV-3 ovarian, 79.7%. Further, the growth is 33.5% in the experiment with IGROV1 ovarian; 47.7% with OVCAR-3 ovarian; 68.1% in the experiment with HS 578T breast; 51.3% in the experiment with NCI/ADR-RES ovarian; 83.9% with BT-549 breast; 43.8% in the experiment with MDA-MB-435 melanoma. The growth with SW-620 colon is 62.5%; with MCF7 breast, 12.6%; in the experiment on HCT-116 colon, 33%; with HCC-2998 colon, 40.3%; with KM12 colon, 47.7%.
Turning to `N#C/C(=C\c1ccc(-c2ccc(Cl)cc2Cl)o1)c1ccc(F)cc1`, the growth in the experiment on SR leukemia was 90.5%; in the experiment on RPMI-8226 leukemia, 85%; in the experiment with OVCAR-8 ovarian, 93.8%; in the experiment on OVCAR-5 ovarian it was 92.2%; in the experiment on OVCAR-4 ovarian, 80.4%; in the experiment with SK-OV-3 ovarian, 81.9%. Besides, the growth in the experiment with IGROV1 ovarian was 86.5%; in the experiment with HS 578T breast it was 89.9%; with NCI/ADR-RES ovarian it was 93.7%; in the experiment with T-47D breast it was 78.8%; in the experiment with BT-549 breast it was 112%; in the experiment on MDA-MB-435 melanoma, 93.7%. In addition, the growth in the experiment with SW-620 colon is 93.5%; in the experiment on MCF7 breast, 66.9%; with HCT-116 colon, 88.1%; in the experiment with HCC-2998 colon it was 105%; in the experiment on KM12 colon, 94.2%.
In the case of `CCCCCCCn1cc2c(N[C@H](C)c3ccccc3)ncnc2n1`, the growth in the experiment with SR leukemia was 99.5%; in the experiment on RPMI-8226 leukemia, 100%; in the experiment on OVCAR-8 ovarian, 103%; with OVCAR-5 ovarian, 104%; with OVCAR-4 ovarian, 100%; in the experiment on SK-OV-3 ovarian it was 117%. Moreover, the growth with IGROV1 ovarian was 89.9%; with OVCAR-3 ovarian, 103%; with HS 578T breast, 91.2%; with NCI/ADR-RES ovarian it was 102%; in the experiment with BT-549 breast, 102%; with MDA-MB-435 melanoma, 103%. In addition, the growth in the experiment with SW-620 colon is 117%; in the experiment with MCF7 breast it was 90.3%; in the experiment with HCT-116 colon it was 104%; in the experiment on HCC-2998 colon, 116%; in the experiment with KM12 colon it was 100%.
With `Nc1nc(Nc2ccccc2SSc2ccccc2Nc2nc(N)nc(-c3ccccc3)n2)nc(-c2ccccc2)n1`, the growth in the experiment on SR leukemia is -47% (active); with RPMI-8226 leukemia it was 11.2%; in the experiment with OVCAR-8 ovarian, 73.9%; in the experiment on OVCAR-5 ovarian, 107%; with OVCAR-4 ovarian it was 63%; with SK-OV-3 ovarian it was 130%. Moreover, the growth was 52.2% with IGROV1 ovarian; 90.3% with OVCAR-3 ovarian; 84.3% with HS 578T breast; 14.9% in the experiment with NCI/ADR-RES ovarian; 90.6% in the experiment with MDA-MB-435 melanoma; 70.5% in the experiment with SW-620 colon. Also, the growth was 68.3% with MCF7 breast, 61.3% with HCT-116 colon, 110% in the experiment on HCC-2998 colon and 22.1% with KM12 colon.
For `CC(C)(C)n1cc(-c2ccnc(NCCCNS(=O)(=O)c3cccc(F)c3)n2)c(-c2ccc(Cl)c(O)c2)n1`, the growth is 94.1% with SR leukemia; 76% with RPMI-8226 leukemia; 118% with OVCAR-8 ovarian; 109% with OVCAR-5 ovarian; 101% with OVCAR-4 ovarian; 105% in the experiment with SK-OV-3 ovarian. The growth with IGROV1 ovarian is 103%; with OVCAR-3 ovarian, 109%; with HS 578T breast, 101%; in the experiment on NCI/ADR-RES ovarian, 101%; with BT-549 breast it was 95.6%; with MDA-MB-435 melanoma, 101%. Besides, the growth was 116% with SW-620 colon; 97.9% in the experiment with MCF7 breast; 88.6% in the experiment on HCT-116 colon; 114% in the experiment with HCC-2998 colon; 92.9% with KM12 colon.
